Bead autofluor = flagged as autofluorescent in microsphere protease counterscreen | compound autofluorescence counterscreen, microsphere flow cytometry; active compounds read high | fluorescence intensity (no concentration beside the values) | actives 3.1% (n = 360,000) | AID 624483; in the data active = fluorescence intensity above about 16000; inconclusive = no clear call, values can overlap the other calls
BoNT A protease = inhibitors of Botulinum neurotoxin A light chain protease; inhibition, % at 10 µM; multiplex microsphere protease substrate cleavage, flow cytometry; actives 0.17% (n = 360,000)
BoNT-F LC inh = blocks Botulinum neurotoxin F light chain protease; inhibition, % at 10 µM; Multiplex microsphere protease cleavage assay, flow cytometry; actives 0.22% (n = 360,000); in the data active = inhibition above about 35%, passing the limit was not always enough; inconclusive = no clear call, values can overlap the other calls
GDH-TPI inh = GDH-TPI coupled enzyme inhibition counter-screen; GDH-TPI coupled enzyme counterscreen, NADH absorbance; inhibition, % at 4.8 µM; actives 1.2% (n = 360,000); in the data active = inhibition above about 30%
Anthrax LF prot = inhibitors of Bacillus anthracis lethal factor protease | multiplex microsphere protease cleavage assay, LF | inhibition, % at 10 µM | actives 0.12% (n = 360,000)
FBA Mtb inh = inhibitors of M. tuberculosis fructose-bisphosphate aldolase | purified M. tuberculosis FBA, fluorescence read-out | inhibition, % at 1 µM | actives 2.3% (n = 360,000); in the data active = inhibition above about 27%
Target sequence (P9WQA3 whole entry, looked up): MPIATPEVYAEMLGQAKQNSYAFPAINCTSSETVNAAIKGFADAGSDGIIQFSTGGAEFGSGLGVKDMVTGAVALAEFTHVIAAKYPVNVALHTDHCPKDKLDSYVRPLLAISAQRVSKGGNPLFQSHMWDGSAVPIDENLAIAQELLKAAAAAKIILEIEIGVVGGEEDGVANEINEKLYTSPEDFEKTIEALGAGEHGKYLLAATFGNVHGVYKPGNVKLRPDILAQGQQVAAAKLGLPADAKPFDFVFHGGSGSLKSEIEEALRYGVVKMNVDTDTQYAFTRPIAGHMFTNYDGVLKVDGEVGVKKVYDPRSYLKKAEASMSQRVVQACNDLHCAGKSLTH
Each line names hits and unclear results; the compound was inactive in the other large screens. A selection: hits, their analogues and other compounds. The true share with any hit is near 6.7%. Cut-off read from the data, not from the text of the source, unless noted: active = inhibition above about 30%; inconclusive = no clear call, values can overlap the other calls; inactive = below that.

CC(=O)Nc1ccc2c(c1)ncn2-c1ccccc1	none
COC(=O)c1ccccc1CON1C(=O)C(C)(C)N(OCc2ccccc2C(=O)OC)C(=O)C1(C)C	Bead autofluor 16139
CCOC(=O)c1sc(/N=C/N(C)C)c(C(=O)OCC)c1C	none
O=C(Nc1cccc2c1CCCC2)c1ccco1	Bead autofluor 20290
Cc1ccc(OCC(=O)NCCN2CCOCC2)cc1C	none
COc1cc(/C=C(/C#N)C(=O)NCCc2c[nH]c3ccccc23)ccc1OCc1ccccc1F	Bead autofluor 23745
COc1ccc(NC(=O)COc2ccc(C(=O)NC3CCCc4ccccc43)cc2OC)cc1 (stereo not drawn)	none
O=[N+]([O-])c1ccc(O)c(/C=N/n2cnc3ccccc32)c1	none
O=C1SC(c2ccccc2)=C/C1=C\N1CCCCC1	none
CN(C)CCSc1nnc2sc3ccccc3n12	none
O=C(Nc1ccc2ccccc2c1)c1nn(C23CC4CC(CC(C4)C2)C3)cc1Br	Bead autofluor 23799
O=C1CN(C(=O)COC(=O)c2ccco2)c2ccccc2N1	none
Cc1nn2c(-c3ccncc3)nnc2c2ccccc12	none
N#CC1=C(N)C(C#N)(C#N)C(c2cccnc2)C2CN(C(=O)OCc3ccccc3)CC=C12 (stereo not drawn)	none
O=C(CC(=O)NC1CCCCC1)N/N=C/c1cccc2ccccc12	GDH-TPI inh 31.2
Cc1ccccc1NC(=O)Cn1nc(-c2ccccc2)nc1-c1ccccc1	Bead autofluor 16150
CCC1CCCCN1S(=O)(=O)c1ccc(C(=O)Nc2nnc(-c3cccs3)o2)cc1 (stereo not drawn)	GDH-TPI inh 67.6
O=C(NCc1cccs1)C1CCCN1S(=O)(=O)c1ccccc1F (stereo not drawn)	Bead autofluor 19819, BoNT A protease inconclusive
O=C(OCC#CCSc1nnc(-c2ccccc2)o1)c1ccco1	none
COc1ccc(OC)c(N/C=C2/CCCCC2=O)c1	Bead autofluor 21967
CCOC(=O)N1CC=C2C(C#N)=C(N)C(C#N)(C#N)[C@H](c3ccc(OCC)c(OCC)c3)[C@H]2C1	Bead autofluor 20898
CC(=O)c1cccc(NC(=O)c2ccc3c(c2)C(=O)N(Cc2cccnc2)C3=O)c1	none
CCNC(=O)Nc1ccc2c(c1)c(=O)n(C)n2CC=C(C)C	FBA Mtb inh 173.2
CC(=O)Nc1sc(N/N=C/c2ccc(O)cc2)nc1-c1ccc(C)cc1	GDH-TPI inh 35
Cc1ccc(Oc2ccc(NC(=O)c3ccco3)cc2)cc1	Bead autofluor 16687
CC1(C)C=C(c2ccc(C=O)s2)CC(C)(C)N1	GDH-TPI inh 39.5
CC1CCN(C(=O)Cn2c(=O)n(CCCC(=O)NCc3ccco3)c(=O)c3sccc32)CC1	none
Cc1cc(Br)ccc1OCC(=O)N(Cc1nc(-c2ccccc2)no1)C(C)C	Bead autofluor 20443
O=C1NC2C(NC(=O)N2C2CCCCC2)N1C1CCCCC1 (stereo not drawn)	none
Cc1[nH]c2ccccc2c1C(=O)C(=O)NCCc1c[nH]c2ccccc12	none
OCCCn1c(-c2ccccc2)nc(=S)c2c1CCCC2	Bead autofluor 21784, BoNT A protease inconclusive
Cc1ccc(C(=O)NN2C(=O)C3C4C=CC(C4)[C@@H]3C2=O)cc1 (stereo partly drawn)	none
CC(C)CC(=O)Nc1ccc(-c2cn3cccnc3n2)cc1	FBA Mtb inh active
CCOc1ncnc2c1oc1nc(CC(C)C)c3c(c12)CC(C)(C)OC3	Bead autofluor 19881
CCOC(=O)Cc1c(C)nc2c(C#N)c[nH]n2c1=O	Bead autofluor 23050
CC(C)C[C@@H](CNCC(=O)[C@H](Cc1c[nH]c2ccccc12)NC(=O)c1[nH]cnc1C(=O)N[C@@H](C)CN)NC(=O)c1nc[nH]c1C(=O)N[C@@H](CC(=O)O)C(=O)O	none
CC(C)(C)NC(=O)C(c1ccco1)N(C(=O)Cn1nnc(-c2ccc(F)cc2)n1)c1cccc(F)c1 (stereo not drawn)	Bead autofluor 22593
Cc1ccc(OCC(=O)Oc2c(C)cccc2C)cc1C	none
CSc1nc(NCCCO)c2c3c(sc2n1)CN(C)CC3	FBA Mtb inh 175.8
Cc1nn2c(-c3ccc(Cl)cc3)nnc2s1	Bead autofluor 23339
Cc1cc(NC(=O)CSc2nc(-c3ccc(Cl)cc3)cs2)no1	Bead autofluor 20504, BoNT A protease inconclusive
CS(=O)(=O)N(CC(=O)N1CCc2ccccc2C1)c1cccc([N+](=O)[O-])c1	none
CC(C)=C1C2CCC1C1C(=O)N(NC(=O)COc3ccc(Cl)c(C)c3)C(=O)C21 (stereo not drawn)	none
O=[N+]([O-])c1ccccc1CCl	none
Cc1ccc(C)c(NC(=S)NNC(=O)c2csc3c2CCC(C)C3)c1 (stereo not drawn)	none
CCCCn1c(-c2ccc(Cl)c(Cl)c2)nc2cc3[nH]c(=O)c(C(C)C)nc3cc21	none
O=C(c1cc(-c2cccs2)on1)N1CCOCC1	Bead autofluor 21693
O=C(Nn1c(C2CCC2)nc2ccccc2c1=O)C1CCC1	Bead autofluor 16974
O=C(CSc1nnc(-c2cccnc2)n1CCN1CCCCC1)Nc1cccc(Cl)c1	none
Cc1ccn2c(NCc3ccc4c(c3)OCO4)c(-c3ccc(O)cc3)nc2c1	Bead autofluor 17253
Cc1cccc(C)c1NC(=O)Cn1c(=O)n(CCC(=O)NCc2ccco2)c(=O)c2sccc21	Bead autofluor 20666
Cc1ccc(C)c(/C=C2\N=C(c3ccccc3F)OC2=O)c1	none
O=C(C1COc2ccccc2O1)N1CCN(c2ccccc2O)CC1 (stereo not drawn)	none (no result: Bead autofluor, BoNT A protease, BoNT-F LC inh, Anthrax LF prot)
COc1ccc(-c2cn3cccnc3n2)cc1NC(=O)CC(C)C	none
Cc1cc(O)c2c(C)c(CC(=O)N3CCN(C(=O)C4COc5ccccc5O4)CC3)c(=O)oc2c1 (stereo not drawn)	none
c1cc(-c2n[nH]c(-c3ccncc3)n2)ccn1	BoNT-F LC inh inconclusive
O=c1oc2cc(O[C@@H]3OC[C@@H](O)[C@H](O)[C@H]3O)ccc2c2ccccc12	FBA Mtb inh 71
CCOC(=O)NC1(C(F)(F)F)NC(=O)N(Cc2ccco2)C1=O (stereo not drawn)	Bead autofluor 16624, BoNT A protease inconclusive
NC(=O)COc1ccc2cc(-c3ccc(F)cc3)c(=O)oc2c1	FBA Mtb inh active
CN(C)c1ccc(-c2nc3ccccc3c(=O)[nH]2)cc1	GDH-TPI inh 73.7
COc1ccc(-c2nnc(SCC(N)=O)n2N)cc1	none
O=C(c1ccc(S(=O)(=O)N2CCC(c3nc4ccccc4s3)CC2)cc1)N1CCOCC1	Bead autofluor 23501
O=S(=O)(Nc1ccc(-c2nc3cccnc3s2)cc1)c1cc(F)ccc1F	FBA Mtb inh active
O=C(Cc1cc(=O)oc2cc(O)ccc12)NCC1CCC(C(=O)O)CC1 (stereo not drawn)	FBA Mtb inh active
